Measurements reported in PubChem BioAssay AID488969 (Vanderbilt High Throughput Screening Facility, 2010).
Over roughly 110,000 compounds, “z-score” has its median near -0.1; the highest 2% begin near 2. For the sample, the highest values were picked, then their nearest neighbours and some compounds at random. Active and inactive are the calls of the source.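 The calls were made as follows: active = z-score in the third read window above 3 or below -3; inactive = the rest.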

Molecular target: Metabotropic glutamate receptor 8 (Rattus norvegicus) (UniProt P70579)
Sequence (P70579 whole entry, looked up): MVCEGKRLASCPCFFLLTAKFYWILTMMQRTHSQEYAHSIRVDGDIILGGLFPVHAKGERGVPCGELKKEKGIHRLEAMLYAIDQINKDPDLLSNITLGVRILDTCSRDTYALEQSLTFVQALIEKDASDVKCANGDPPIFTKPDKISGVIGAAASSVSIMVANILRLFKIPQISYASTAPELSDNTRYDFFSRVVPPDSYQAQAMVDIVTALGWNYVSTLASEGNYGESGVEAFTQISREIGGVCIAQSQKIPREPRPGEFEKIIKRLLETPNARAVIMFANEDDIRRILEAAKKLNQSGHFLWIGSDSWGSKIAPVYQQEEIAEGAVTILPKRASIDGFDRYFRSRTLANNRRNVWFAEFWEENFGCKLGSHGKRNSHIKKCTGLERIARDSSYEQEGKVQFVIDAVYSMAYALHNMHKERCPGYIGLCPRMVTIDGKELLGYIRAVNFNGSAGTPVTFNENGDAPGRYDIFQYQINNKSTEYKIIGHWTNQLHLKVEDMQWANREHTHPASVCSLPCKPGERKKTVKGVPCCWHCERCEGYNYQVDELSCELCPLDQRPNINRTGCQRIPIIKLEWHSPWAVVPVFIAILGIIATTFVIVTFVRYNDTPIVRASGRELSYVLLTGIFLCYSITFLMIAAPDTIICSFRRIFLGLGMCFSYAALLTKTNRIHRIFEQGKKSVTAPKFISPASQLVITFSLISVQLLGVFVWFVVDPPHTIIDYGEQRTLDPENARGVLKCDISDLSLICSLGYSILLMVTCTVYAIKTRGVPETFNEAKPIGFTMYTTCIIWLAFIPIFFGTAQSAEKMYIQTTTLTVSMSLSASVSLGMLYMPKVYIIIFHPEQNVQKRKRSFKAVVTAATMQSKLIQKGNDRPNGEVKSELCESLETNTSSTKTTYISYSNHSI
Assay: rat mGluR8 modulators via GIRK flux, primary screen, cell-based, thallium flux, HTS (AID 488969)
Settings: HEK293 rat mGluR8, GIRK (G protein-gated inwardly rectifying potassium channel) thallium flux, FluoZin2; at 10 µM; stronger effect = higher value; submaximal glutamate (EC20) added with thallium

Row | Structure (SMILES) | z-score
1 | Cc1cc(N2CCN(c3ccccc3)CC2)nc(NCc2ccccc2)n1 | 3
2 | CCOC(=O)C1CCN(S(=O)(=O)c2ccc(OCC(=O)OC)cc2)CC1 | 0.845
3 | Nn1c(-c2cccc(Br)c2)n[nH]c1=S | -0.267
4 | N#Cc1c(N2CCN(C(=O)c3ccccc3)CC2)nc(-c2ccccc2)c2c1CCCC2 | 2.92
5 | CCCCCN1C2=NCCN2c2ccccc21 | 0.394
6 | CC1=C(C(=O)N2CCCCC2)C(c2cccs2)C2=C(CCCC2=O)N1 (stereo unspecified) | 0.187
7 | CCCCC1CC(CSc2ncn[nH]2)OC1=O (stereo unspecified) | -0.0735
8 | OC(COCc1ccccc1)CN1CCN(c2ccccc2)CC1 (stereo unspecified) | 0.802
9 | Cc1ccc(OCCSc2nnc(-c3ccncc3)n2C)cc1 | -0.157
10 | CCOc1ccc(N=Cc2c(C)[nH]n(-c3nc4ccccc4[nH]3)c2=O)cc1 | 0.0911
11 | CC(=O)Nc1ccc(S(=O)(=O)NCCC(=O)Nc2ccc(C)c(Cl)c2)cc1 | -0.0921
12 | CCCN(/C=N/c1sc2c(c1C#N)CCCCC2)CCC | -0.155
13 | O=C(NC(=S)Nc1ccc2c(c1)OCCO2)c1cccc(Br)c1 | 0.945
14 | CCN(c1c(C)n(C)n(-c2ccccc2)c1=O)S(C)(=O)=O | 0.17
15 | Cc1ccc(C2C(/C=C3/SC(=S)NC3=O)=C(c3cccs3)Oc3ccccc32)cc1 (stereo unspecified) | 2.55
16 | CCOCc1nnc(NC(=O)c2cccs2)s1 | 0.125

Row | Structure (SMILES) | z-score
17 | O=C(CNC(=O)c1ccccc1F)N/N=C/c1cc(Br)ccc1OC(=O)/C=C/c1ccco1 | -0.338
18 | CCCCn1c(-c2csc3c2CCC(C)C3)n[nH]c1=S (stereo unspecified) | 7.55 (active)
19 | Cc1ccc(-c2n[nH]c(=S)n2/N=C\c2ccco2)cc1 | -0.16
20 | N#C/C(=C\c1ccc(N2CCOCC2)c([N+](=O)[O-])c1)c1nc2ccccc2[nH]1 | 2.63
21 | COc1ccc(C2CC(c3ccc(Cl)cc3Cl)Nc3nc(N)nn32)cc1 (stereo unspecified) | 1.46
22 | CC1=NN2C(=N)/C(=C\c3ccc(SCc4ccccc4)o3)C(=O)N=C2S1 | -0.21
23 | O=C(Nc1ccc2c(c1)OCO2)c1noc2c1CCCCC2 | 0.597
24 | S=C(NCCc1ccccc1)N/N=C/c1ccccc1Cl | 0.283
25 | O=C(Nc1ccccc1C(=O)NCc1ccccc1)c1ccccc1 | -0.543
26 | NC(=O)CSc1nc(O)cc(=O)n1-c1ccccc1 | 0.418
27 | CC(=O)Nc1ccc(C(=O)OC2CCCCC2=O)cc1 (stereo unspecified) | 0.0145
28 | Nc1ccc(Cl)c(-c2nc3ncccc3o2)c1 | 0.714
29 | O=C(Nc1cccc2ncccc12)c1ccc(-c2ccc(Br)cc2)o1 | -0.163
30 | O=c1c2ccccc2nc(COc2ccccc2)n1/N=C/c1c[nH]c2ccccc12 | -0.533
31 | CCN(CC)CCCN1C(=O)c2oc3ccccc3c(=O)c2C1c1cccnc1 (stereo unspecified) | 0.402
